Screening results as filed in PubChem.
SARS PLpro yeast = qHTS of Yeast-based Assay for SARS-CoV PLP; hit rate 0.19% among 330,000; S. cerevisiae expressing SARS-CoV PLpro, growth rescue; AID 485353, 2010; Potency, µM (doses to about 32.9 µM), usual class: activators; calls by dose curve; note: nearly all actives have a fitted effect of over 55% in size
Pf growth 96h = Primary qHTS for delayed death inhibitors of the malarial parasite plastid, 96 hour incubation; P. falciparum luciferase reporter growth, 96 h; Potency, µM (top dose mostly 28.7 µM), actives largely listed as inhibitors; hit rate 6.9% among 320,000
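Plates of compound plus infected erythrocytes (2% hematocrit, 0.05% parasitemia final) incubate 96 hours, 37 C, 5% CO2. Detection reagent added; reduced luminescence from the parasites' luciferase reporter flags inhibition.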
Shiga inhibitor = A qHTS for Small Molecule Inhibitors of Shiga Toxin | inhibition, % at 38.7 µM | Vero cells, Shiga toxin protein synthesis inhibition reporter | hit rate 9.2% among 290,000; in the data active = inhibition mostly above about 28%, no sharp cut-off; inactive = mostly below about 43%
Pf growth 48h = Primary qHTS for delayed death inhibitors of the malarial parasite plastid, 48 hour incubation. P. falciparum luciferase growth in erythrocytes, 48 h. Potency, µM (highest dose often 28.7 µM), most hits filed as inhibitors. hit rate 5.9% among 310,000. AID 504832, 2011
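A one-generation exposure of luciferase-tagged malaria parasites in RPMI 1640/Albumax erythrocyte culture, 37 C and 5% CO2. Inhibition is inferred from decreased luminescence after adding detection reagent.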
CHX counter = Cycloheximide Counterscreen for Small Molecule Inhibitors of Shiga Toxin; max response, %; AID 2314, 2010; cell reporter, cycloheximide protein synthesis inhibition counterscreen; hit rate 12% among 300,000; in the data active = max response mostly above about 13%, no sharp cut-off; inactive = mostly below about 14%; note: read at 38.3 µM for the half of the compounds with a filed dose
AMA1 RON2 block = qHTS for Inhibitors of AMA1-RON; Towards Development of Antimalarial Drug Lead: Primary Screen; AlphaScreen AMA1-biotinylated RON2 peptide binding; Potency, µM (top dose mostly 58.2 µM), most hits filed as inhibitors; hit rate 0.2% among 360,000; AID 720542, 2013; note: nearly all actives have a fitted effect of over 45% in size
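AMA1 (3D7) with his tag at 25 nM final met compounds first, then biotinylated RON2 peptide at 25 nM; detection used donor plus acceptor beads, 10 µg/mL apiece, read by AlphaScreen after 30 min at room temperature.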
Of the large screens only hits and unclear results are named; the others gave an inactive call. In the library only some 19% were active in any assay of this set; here they are far more common. Unless noted, calls come from the whole dose curve; as a rule, active = well fitted curve in the direction sought with a large enough effect; inconclusive = small, poorly fitted or top-dose-only effect, or another doubt; inactive = no such curve, though single readings can be large; an effect the other way counts as inactive or inconclusive.

COc1ccc(O)c(CN2CCCC(N3CCc4ccccc4C3)C2)c1 (stereo unspecified)	Pf growth 96h inconclusive, Pf growth 48h 12µM
COc1ccccc1NC(=O)COC(=O)C1=NN(c2ccccc2)C(=O)CC1	none (no result: Pf growth 96h, Shiga inhibitor, Pf growth 48h, CHX counter)
CO[C@H]1[C@H](O[C@H]2O[C@@H](C)[C@@H](O[C@@H]3C[C@](C)(O)[C@H](O)[C@H](C)O3)[C@@H](N(C)C)[C@@H]2O)[C@@H](CC=O)C[C@@H](C)[C@@H](O[C@H]2CC[C@H](N(C)C)[C@H](C)O2)/C=C\C=C/C[C@@H](C)OC(=O)C[C@H]1O	Pf growth 96h 2µM (no result: SARS PLpro yeast, Shiga inhibitor, CHX counter, AMA1 RON2 block)
CCN1C(=O)/C(=C/C=C2/CCCN2C)OC1=S	Shiga inhibitor 45.7, CHX counter 28.1
C=CC[C@@H](Cc1ccc(F)cc1)C(=O)OC[C@@H]1CCCN1C(=O)[C@@H](CC=C)CC(=O)N(CCO)Cc1ccccc1	none (no result: Pf growth 96h, Shiga inhibitor, Pf growth 48h, CHX counter)
Cc1coc2c(C)c3oc(=O)c(CCC(=O)NCCCN4CCOCC4)c(C)c3cc12	Pf growth 96h inconclusive, Pf growth 48h inconclusive
CCC(=O)N1CCN(c2nc(-c3ccc(Cl)cc3)cs2)CC1	Shiga inhibitor 63, CHX counter 35
CCCCC(c1nc2ccccc2[nH]1)N(C(=O)c1ccccc1)c1ccccc1[N+](=O)[O-] (stereo unspecified)	none (no result: SARS PLpro yeast, Pf growth 96h, Shiga inhibitor, Pf growth 48h, CHX counter)
CCOc1ccc(/C=N/NC(=O)CNC(=O)c2ccc(S(=O)(=O)N3CCOCC3)cc2)cc1	none
CCN(CC)S(=O)(=O)c1ccc2[nH]cc(C(=O)NCCN3CCCCCC3)c(=O)c2c1	Pf growth 48h 1.9µM
COc1cccc(-c2cc(C(=O)Nc3ccn(Cc4ccc(C)cc4)n3)no2)c1	Pf growth 48h inconclusive
O=C(NCCN1CCCCC1)c1ccc(Oc2cc(Cl)cc(Cl)c2)o1	Pf growth 96h 4.7µM, Pf growth 48h 7.4µM
O=C(O)c1cccc(NC(=S)NC(=O)c2ccc(-c3ccc(Cl)cc3)o2)c1	Shiga inhibitor 100
CC(=O)Nc1cccc(-c2cn3ccc(C)cc3n2)c1	Shiga inhibitor 88.5, CHX counter 44.2
CC(=O)N1c2ccc(S(=O)(=O)N3CCC(C(=O)NCc4ccc(C)cc4)CC3)cc2CC1C (stereo unspecified)	Pf growth 96h 12µM, Pf growth 48h inconclusive
COc1cccc(NC(=O)N2CCCC2C(=O)Nc2ccc3c(c2)OCCO3)c1 (stereo unspecified)	none
O=C(COC(=O)/C=C/c1ccc2c(c1)OCO2)Nc1ccccc1	Shiga inhibitor 92.6, CHX counter 40.4
COC(C(=O)N1CCC(CCC(=O)Nc2ccccc2)CC1)c1ccccc1 (stereo unspecified)	Shiga inhibitor 47.7, CHX counter 36.8
Cc1cc(OC(=O)N(C)C)nc(-c2ccc(C)c(Cl)c2)n1	Pf growth 96h inconclusive, Shiga inhibitor 39, Pf growth 48h inconclusive
O=c1c(O)cccc2cc(O)c(O)c(O)c12	Pf growth 96h inconclusive, AMA1 RON2 block 2.51µM
CN(Cc1ccccc1)C(=O)c1ccc(NC(=O)C2CCN(C(=O)OC(C)(C)C)CC2)cc1	none (no result: Pf growth 96h, Shiga inhibitor, Pf growth 48h, CHX counter)
CC(C)(C)c1ccc(OCC(=O)N/N=C/c2cc(Br)ccc2OC(=O)c2ccco2)cc1	Pf growth 96h inconclusive, Pf growth 48h 2.1µM
Cc1ccc([N+](=O)[O-])cc1S(=O)(=O)N1CCN(C)CC1	none
CCOc1ccc(NC(=O)CN2CCN(C3c4ccccc4-c4ccccc43)CC2)cc1	Pf growth 48h 13µM
Cc1ccc(S(=O)(=O)N2CCN(C(=O)C3CSC4(C)CCC(=O)N34)CC2)cc1C (stereo unspecified)	none (no result: Shiga inhibitor, CHX counter)
CS(=O)(=O)N1CCc2cc(-c3csc(NC(=O)C(c4ccccc4)c4ccccc4)n3)ccc21	Pf growth 48h 13µM (no result: Pf growth 96h)
CCN(CC)C(=O)Cn1cc(S(=O)(=O)Cc2cccc([N+](=O)[O-])c2)c2ccccc21	none
O=C(Nc1ccc(N2CCOCC2)cc1N1CCOCC1)c1ccc(F)cc1	none (no result: Pf growth 96h, Shiga inhibitor, Pf growth 48h, CHX counter)
CC1=C(C(=O)Nc2ccccc2)C(c2ccncc2)C(C#N)=C(SCC(=O)NC2CC2)N1 (stereo unspecified)	Pf growth 96h inconclusive
CC1(c2cc(F)ccc2F)NC(=O)N(CC(=O)Nc2cccc(S(=O)(=O)N3CCCC3)c2)C1=O (stereo unspecified)	Pf growth 96h inconclusive, Pf growth 48h 12µM (no result: Shiga inhibitor, CHX counter)
CCC(=O)N1CCc2cc(S(=O)(=O)CCC(=O)N3CCN(c4ccc(C(C)=O)cc4)CC3)ccc21	Pf growth 48h inconclusive
CC1=C(Nc2ccc(C(=O)O)cc2)C(=O)c2ccccc2C1=O	none
C=CCSC1=N/C(=C\c2ccc(C)o2)C(=O)S1	none (no result: Pf growth 48h)
CC(NC(=O)c1cccs1)C(c1cccs1)N1CCN(c2ccccc2)CC1 (stereo unspecified)	Pf growth 48h 9.28µM
CN(c1ccccc1)c1nc(N)c([N+](=O)[O-])c(N2CCCCC2)n1	Shiga inhibitor 61, CHX counter 32
CCN1C[C@@H]2[C@@H]3C(=O)N(C)C(=O)[C@@H]3[C@](C)(C1=O)N2C(=O)c1ccc(C(C)(C)C)cc1	none (no result: SARS PLpro yeast, Pf growth 96h, Shiga inhibitor, Pf growth 48h, CHX counter)
O=C(NCCCN1CCOCC1)c1ccc2ccccc2c1	none (no result: Shiga inhibitor, CHX counter)
Cc1nc(N)sc1N=Nc1ccc(F)cc1	Pf growth 96h inconclusive, Shiga inhibitor 62.1, CHX counter 48.5 (no result: Pf growth 48h)
Cc1ccc(OCCOC(=O)c2cccc(S(=O)(=O)N3CC(C)OC(C)C3)c2)cc1 (stereo unspecified)	Pf growth 96h inconclusive, Pf growth 48h 13.1µM (no result: Shiga inhibitor, CHX counter)
O=C(COC(=O)c1nc(Cl)ccc1Cl)Nc1cccc(S(=O)(=O)N2CCOCC2)c1	none (no result: SARS PLpro yeast, Pf growth 96h, Shiga inhibitor, Pf growth 48h, CHX counter)
CC1=C(c2ccc(NN=C(C#N)C#N)cc2)NNC(=O)C1	none (no result: SARS PLpro yeast, Shiga inhibitor, CHX counter, AMA1 RON2 block)
O=C1/C(=C/c2ccc(Cl)cc2)SC(=S)N1CCC(=O)N1CCCCC1CCO (stereo unspecified)	Pf growth 96h 13µM
COc1ccc2[nH]cc(CCNC(=O)CCC3CCCCC3)c2c1	Pf growth 96h inconclusive
Cc1noc(C(F)(F)F)c1C(=O)NNC(=O)c1cccc(C(F)(F)F)c1	none
CC(C)(C)c1ccccc1OCCCCCn1ccnc1	Pf growth 96h 5.9µM, Pf growth 48h 12µM, AMA1 RON2 block inconclusive
O=C(Nc1ccc2c(c1)OCO2)C1CCCN1C(=O)Nc1cccc(F)c1 (stereo unspecified)	Pf growth 48h inconclusive (no result: Pf growth 96h)
COC(=O)C1=C(C)N(CCc2ccc(OC)c(OC)c2)C(=O)C1	none (no result: Pf growth 96h, Pf growth 48h)
O=C1CSC(=S)N1/N=C/c1ccc(O)c(O)c1O	Pf growth 96h inconclusive, Pf growth 48h inconclusive, AMA1 RON2 block inconclusive
CCCCCc1ccc(OCCCC[n+]2ccc(C)cc2)c(CCCCC)c1	Pf growth 48h 0.465µM
CC(C)C1CC(CCN)(Cc2ccccc2)CCO1 (stereo unspecified)	Pf growth 48h inconclusive
N#Cc1ccc(C23CC4(C2)[C@H](CN(CC2CCCCC2)[C@@H]4c2ccccc2)C3c2ccc(Cl)nc2)cc1 (stereo partly specified)	Pf growth 96h inconclusive, Pf growth 48h inconclusive
CCN(CC)CCOC(=O)c1ccc(NC(=O)CSc2nnc(-c3cccs3)n2CC)cc1	none (no result: SARS PLpro yeast, Pf growth 96h, Shiga inhibitor, Pf growth 48h, CHX counter)
C[C@H]1CN(CCc2ccccc2)C(=O)[C@@H]1CC(=O)Nc1ccc(Br)cc1	none (no result: SARS PLpro yeast, Pf growth 96h, Shiga inhibitor, Pf growth 48h, CHX counter)
CC(/C=N/NC(=O)c1cccs1)=C\c1ccco1	Pf growth 96h inconclusive, Shiga inhibitor 128, CHX counter 58
